Source: PubChem BioAssay (NCI)
This is part of a sample that, as a whole, favours compounds with a hit. Of some 79,000 tested, about 15% had one in any assay. A number with no mark means an inactive call. Calls of active or inactive are those of the source. Rule as the data show it: active = growth inhibition above about 70%; inactive = the rest.

Assays:
[1] = NCI Yeast Anticancer Drug Screen. Data for the rad50 strain (AID 155);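 also: 0% = growth of vehicle-only cultures of the same strain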; settings: S. cerevisiae rad50 strain growth inhibition, stronger effect = higher value
In short: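 Growth of the mutant yeast was measured after compound exposure and referenced to vehicle-treated cultures.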

[2] = NCI Yeast Anticancer Drug Screen. Data for the mec2-1 strain (AID 157); settings: S. cerevisiae mec2-1 strain, stronger effect = higher value
In short: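 Growth inhibition is read against vehicle-treated controls after compound exposure of the mec2-1 yeast strain, which is defective in DNA damage repair or cell cycle control.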

[3] = NCI Yeast Anticancer Drug Screen. Data for the sgs1 mgt1 strain (AID 161);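 also: 0% = growth of cultures given vehicle only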; settings: S. cerevisiae sgs1 mgt1 strain, stronger effect = higher value
In short: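 Yeast cells carrying a defined DNA-repair defect were exposed to test compounds. Growth inhibition was measured relative to vehicle-treated controls.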

[4] = NCI Yeast Anticancer Drug Screen. Data for the cln2 rad14 strain (AID 165);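 also: 0% = growth equal to vehicle treated cultures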; settings: S. cerevisiae cln2 rad14 strain, stronger effect = higher value
In short: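 Growth inhibition, relative to vehicle-treated controls, is the read-out. The test organism is a yeast strain with defined genetic alterations, cln2 rad14.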

[5] = NCI Yeast Anticancer Drug Screen. Data for the bub3 strain (AID 167); settings: S. cerevisiae bub3 mutant strain, stronger effect = higher value
In short: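 Whole-cell yeast assay. The mutant strain was incubated with compounds, and growth inhibition was determined by comparison with vehicle-treated cells.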

[6] = NCI Yeast Anticancer Drug Screen. Data for the mlh1 rad18 strain (AID 175); settings: S. cerevisiae mlh1 rad18 strain growth inhibition, stronger effect = higher value
In short: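 Cells of a genetically altered yeast strain, deficient in DNA damage repair, were treated with compound. Their growth was then compared with that of vehicle-treated cultures to give inhibition.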

[7] = at 5.0 µM (retest, dose inferred, filed as 0.5)
[8] = at 50.0 µM (retest, dose inferred, filed as 5.0)

SMILES | growth inhibition [1, 7] | growth inhibition [1, 8] | growth inhibition ([1]; at 50.0 µM) | growth inhibition [2, 7] | growth inhibition [2, 8] | growth inhibition ([2]; at 50.0 µM) | growth inhibition [3, 7] | growth inhibition [3, 8] | growth inhibition ([3]; at 50.0 µM) | growth inhibition [4, 7] | growth inhibition [4, 8] | growth inhibition ([4]; at 50.0 µM) | growth inhibition [5, 7] | growth inhibition [5, 8] | growth inhibition ([5]; at 50.0 µM) | growth inhibition [6, 7] | growth inhibition [6, 8] | growth inhibition ([6]; at 50.0 µM)
N#C[S-].[Ce+3].c1cnc2c(c1)ccc1cccnc12.c1cnc2c(c1)ccc1cccnc12.c1cnc2c(c1)ccc1cccnc12 | 96% (active) | 99% (active) | 92% (active) | 99% (active) | 100% (active) | 94.8% (active) | 100% (active) | 100% (active) | 91% (active) | 94% (active) | 98% (active) | 93.5% (active) | 99% (active) | 99% (active) | 93% (active) | 97% (active) | 99% (active) | 92.8% (active)
COc1cc(/C=C/[N+](=O)[O-])cc(Br)c1OC | 86% (active) | 98% (active) | 90.6% (active) | 79% (active) | 99% (active) | 92.3% (active) | 83% (active) | 98% (active) | 92.5% (active) | 55% | 97% (active) | 90.2% (active) | 97% (active) | 98% (active) | 91.5% (active) | 89% (active) | 98% (active) | 91.7% (active)
N#CC(Cl)(Cl)CCl | 6% | 41% | -16.8% | -4% | 15% | 13.2% | 4% | 42% | -9% | -5% | 33% | 47% | 6% | 99% (active) | 0.15% | 2% | 38% | 2.5%
CC1(C(=O)O)CCCC2(C)c3cc(O)ccc3CCC12 (configuration not stated) | 2% | 83% (active) | 18.4% | 2% | 86% (active) | 13% | 2% | 88% (active) | 46.4% | -3% | 89% (active) | 52.4% | 5% | 87% (active) | 41.9% | 3% | 89% (active) | 42.5%
C#CC(O)(CC)CC | -4% | 10% | 69.1% | 0% | -4% | 13.4% | -3% | -2% | 77.1% (active) | -6% | -5% | 3.5% | -1% | 2% | 38.8% | -1% | 9% | 73.5% (active)
Cc1ccc(S(=O)(=O)N=S(=O)(CCCl)CCCl)cc1 | 16% | 98% (active) | 94% (active) | 17% | 97% (active) | 88.5% (active) | 25% | 99% (active) | 97.5% (active) | 18% | 94% (active) | 62.9% | 9% | 89% (active) | 47.4% | 27% | 98% (active) | 96.7% (active)
CC(=O)O.[RuH].c1ccc([PH+](c2ccccc2)c2ccccc2)cc1.c1ccc([PH+](c2ccccc2)c2ccccc2)cc1.c1ccc([PH+](c2ccccc2)c2ccccc2)cc1 | -10% | 75% (active) | 43.5% | -15% | 90% (active) | 70.9% (active) | -5% | 68% | 72.5% (active) | -9% | 91% (active) | 75% (active) | 35% | 89% (active) | 72.5% (active) | -20% | 89% (active) | 66.5%
Cc1cc(N(CCCl)CCCl)ccc1C1N(Cc2ccc(N(CCCl)CCCl)cc2Cl)CCCN1Cc1ccc(N(CCCl)CCCl)cc1Cl | 81% (active) | 96% (active) | 97.8% (active) | 75% (active) | 96% (active) | 99.2% (active) | 57% | 95% (active) | 98.2% (active) | 77% (active) | 93% (active) | 97.5% (active) | 74% (active) | 96% (active) | 97.7% (active) | 99% (active) | 93% (active) | 98.6% (active)
CCC[CH2][Sn]1([CH2]CCC)[O]C(=O)c2ccc(C)cc2[O]1 | 79% (active) | 99% (active) | 98.8% (active) | 84% (active) | 99% (active) | 99.3% (active) | 85% (active) | 98% (active) | 99.2% (active) | 76% (active) | 98% (active) | 98% (active) | 84% (active) | 98% (active) | 98.7% (active) | 82% (active) | 97% (active) | 98.8% (active)
C#CC(/C=C/Cl)(CC)OC(N)=O (configuration not stated) | 3% | 13% | 1.8% | 4% | 5% | 11.6% | 3% | 5% | -2% | 6% | -7% | 75.8% (active) | 0% | 43% | 55.9% | 9% | 16% | 31.2%
Nc1ccc(Br)cc1C(=O)c1ccccc1 | 12% | 95% (active) | 99% (active) | 11% | 97% (active) | 99% (active) | 32% | 98% (active) | 99.2% (active) | 12% | 95% (active) | 92.5% (active) | 6% | 96% (active) | 94% (active) | 14% | 95% (active) | 99.2% (active)
CCC[CH2][Sn]1([CH2]CCC)[O]C(=O)c2cccnc2[S]1 | 40% | 95% (active) | 78.4% (active) | 38% | 97% (active) | 78.3% (active) | 55% | 97% (active) | 77% (active) | 31% | 94% (active) | 62.5% | 44% | 97% (active) | 83.5% (active) | 51% | 97% (active) | 79.8% (active)
CC(C)CC(C)(c1ccc(O)cc1)c1ccc(O)cc1 | 81% (active) | 98% (active) | 92% (active) | 78% (active) | 99% (active) | 93.5% (active) | 99% (active) | 99% (active) | 93.8% (active) | 80% (active) | 99% (active) | 92.6% (active) | 98% (active) | 99% (active) | 92.2% (active) | 68% | 99% (active) | 92.3% (active)
C[C@@H]1C[C@@H]([C@H](O)CC2CC(=O)NC(=O)C2)C(=O)[C@@H](C)C1 | 95% (active) | 99% (active) | 92% (active) | 98% (active) | 100% (active) | 93.6% (active) | 94% (active) | 99% (active) | 94.2% (active) | 98% (active) | 99% (active) | 90.7% (active) | 98% (active) | 99% (active) | 93.7% (active) | 93% (active) | 99% (active) | 92.1% (active)
C[CH2][Sn]1([CH2]C)[O]C2C(OC)OC3COC(c4ccccc4)OC3C2[O]1 (configuration not stated) | 77% (active) | 80% (active) | 18.4% | 42% | 70% (active) | 61.2% | 67% | 77% (active) | -9.95% | 68% | 40% | -21.4% | 69% | 40% | 71.8% (active) | 53% | 54% | -16.1%
COc1ccc2c(ccc3oc([N+](=O)[O-])cc32)c1 | 93% (active) | 95% (active) | 85.9% (active) | 96% (active) | 97% (active) | 91% (active) | 93% (active) | 94% (active) | 79.8% (active) | 97% (active) | 96% (active) | 85.2% (active) | 87% (active) | 91% (active) | 68% | 95% (active) | 96% (active) | 84.2% (active)
COC([CH2][Hg])CN1C(=O)c2cc(C)c(C)cc2C1=O (configuration not stated) | 99% (active) | 99% (active) | 99.3% (active) | 100% (active) | 100% (active) | 99.7% (active) | 100% (active) | 100% (active) | 99.6% (active) | 99% (active) | 99% (active) | 98.3% (active) | 99% (active) | 99% (active) | 98.7% (active) | 99% (active) | 99% (active) | 99.3% (active)
C[C@]12CCCC[C@@H]1CC[C@@H]1[C@@H]2C(=O)C[C@@]2(C)[C@H]1CC[C@]2(C)O | 6% | 97% (active) | 60.4% | 0% | 99% (active) | 99% (active) | 0% | 99% (active) | 50.3% | 0% | 97% (active) | 20.6% | -4% | 80% (active) | 53% | 30% | 99% (active) | 98% (active)
CCc1cc(C)cc2[n+]1CC=C2 | -8% | 83% (active) | 98% (active) | -5% | 95% (active) | 96.4% (active) | -5% | 98% (active) | 98.3% (active) | -1% | 92% (active) | 98.1% (active) | -2% | 87% (active) | 98% (active) | -6% | 93% (active) | 97.8% (active)
